About 2,200 (0.71%) of roughly 310,000 compounds showed an effect of 50% or more. Effects have a minus sign here. This excerpt belongs to a sample that is enriched for strong results.

The target of the assay is human ether-à-go-go-related gene (hERG) potassium channel (human, UniProt Q12809). The assay is described as follows: primary screen, population patch clamp on CHO cells stably expressing hERG; higher = less effect of the substance.
human ether-à-go-go-related gene (hERG) potassium channel, sequence (Q12809 whole entry, looked up): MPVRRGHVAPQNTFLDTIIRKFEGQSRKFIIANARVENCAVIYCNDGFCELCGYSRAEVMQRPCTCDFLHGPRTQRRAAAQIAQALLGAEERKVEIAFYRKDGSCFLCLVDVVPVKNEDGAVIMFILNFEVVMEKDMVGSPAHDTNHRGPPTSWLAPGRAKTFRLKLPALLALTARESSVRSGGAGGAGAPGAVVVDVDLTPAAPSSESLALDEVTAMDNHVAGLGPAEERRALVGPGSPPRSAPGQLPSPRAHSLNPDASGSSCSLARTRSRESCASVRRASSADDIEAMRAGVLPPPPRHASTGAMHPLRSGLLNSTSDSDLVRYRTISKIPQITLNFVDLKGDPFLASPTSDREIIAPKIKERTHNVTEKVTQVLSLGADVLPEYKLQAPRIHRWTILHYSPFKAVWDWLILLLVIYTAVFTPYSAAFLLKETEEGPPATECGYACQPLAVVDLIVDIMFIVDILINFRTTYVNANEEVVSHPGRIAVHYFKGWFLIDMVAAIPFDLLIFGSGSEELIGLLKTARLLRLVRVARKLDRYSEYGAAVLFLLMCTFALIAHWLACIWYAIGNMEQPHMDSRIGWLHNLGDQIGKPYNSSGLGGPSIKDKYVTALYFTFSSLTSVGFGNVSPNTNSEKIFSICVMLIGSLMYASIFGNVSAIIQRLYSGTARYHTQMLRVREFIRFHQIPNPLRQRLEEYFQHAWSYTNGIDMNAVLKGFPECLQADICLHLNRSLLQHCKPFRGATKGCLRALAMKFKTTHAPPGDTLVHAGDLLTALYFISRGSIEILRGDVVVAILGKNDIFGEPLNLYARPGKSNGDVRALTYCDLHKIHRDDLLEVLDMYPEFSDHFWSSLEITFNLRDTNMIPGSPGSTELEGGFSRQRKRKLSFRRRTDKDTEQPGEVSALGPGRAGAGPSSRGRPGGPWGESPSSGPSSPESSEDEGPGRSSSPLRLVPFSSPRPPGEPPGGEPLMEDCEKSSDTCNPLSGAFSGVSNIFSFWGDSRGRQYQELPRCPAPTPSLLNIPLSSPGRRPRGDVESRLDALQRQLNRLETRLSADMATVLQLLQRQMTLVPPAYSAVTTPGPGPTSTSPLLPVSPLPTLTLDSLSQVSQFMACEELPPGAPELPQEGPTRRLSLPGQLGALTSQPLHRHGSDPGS
For the molecule `O=C(N1CCN(CCO)CC1)N1c2ccccc2C=Cc2ccccc21`, the “hERG current change (%, negative = inhibition) at 1uM” value amounted to 13%.

`O=C(NNC(=S)Nc1ccccc1)c1ccc(O)cc1`: the “hERG current change (%, negative = inhibition) at 1uM” value turned out to be 15.2%.

Take `COc1ccccc1N1CCN(C(=O)CSc2nc3ccccc3nc2N2CCCCC2)CC1`: the “hERG current change (%, negative = inhibition) at 1uM” value is recorded as 16.5%.

On to `COc1cc(C(=O)N(C)CC2CCN(CCc3cccc(C(F)(F)F)c3)CC2)ccc1C`, for which the “hERG current change (%, negative = inhibition) at 1uM” value is -63.8%.

In the case of `CC(C)CCN1CCN(Cc2cccn2-c2nccs2)CC1CCO` (stereo not drawn), the “hERG current change (%, negative = inhibition) at 1uM” value amounted to -17.6%.

For `CCOc1cc(C(=O)Nc2cccc3ncccc23)cc(OCC)c1OCC`, the “hERG current change (%, negative = inhibition) at 1uM” value is -2.81%.

For `O=C(NCCCN1CCCC1)c1ccc(CS(=O)(=O)c2ccc(Cl)cc2)o1`, the “hERG current change (%, negative = inhibition) at 1uM” value was 18.1%.

Turning to `O=C(NCc1cccnc1)c1ccc(-c2cccc(Cl)c2Cl)o1`, the “hERG current change (%, negative = inhibition) at 1uM” value is 5.38%.

Consider `COC(=O)C1=C(C)N(CCCCCC(=O)O)C(=O)NC1c1ccccc1` (stereo not drawn), for which the “hERG current change (%, negative = inhibition) at 1uM” value is 2.67%.

On to `O=C(NC(=S)NCc1ccccc1)c1ccc2c(c1)OCO2`, for which the “hERG current change (%, negative = inhibition) at 1uM” value is 2.26%.

Take `Nc1c(Sc2ccccc2)c(=O)[nH]c(=O)n1Cc1ccccc1`: the “hERG current change (%, negative = inhibition) at 1uM” value is given as -13.3%.

As to `COc1cccc(N2CC(C(=O)OC(C)C(=O)c3ccccc3)CC2=O)c1` (stereo not drawn), the “hERG current change (%, negative = inhibition) at 1uM” value is given as 5.64%.

For the molecule `Cc1cccc(Nc2nc(N)nc(CN3CCN(c4ccccc4)CC3)n2)c1`, the “hERG current change (%, negative = inhibition) at 1uM” value stood at -7.51%.

In the case of `CC(=O)N1CCN(c2nc(-c3ccco3)c3c(c2C#N)CC(C)(C)SC3)CC1`, the “hERG current change (%, negative = inhibition) at 1uM” value was 7.62%.

Regarding `CCOC(=O)n1c(=O)n(Cc2ccccc2Cl)c2ccccc21`, the “hERG current change (%, negative = inhibition) at 1uM” value is reported as 10.3%.

On to `Fc1ccc(NCc2ccccc2F)cc1Cl`, for which the “hERG current change (%, negative = inhibition) at 1uM” value is -76.5%.

Turning to `Cl.OC(COc1ccccc1F)CN1CCC(Cc2ccccc2)CC1` (stereo not drawn), the “hERG current change (%, negative = inhibition) at 1uM” value is reported as -55.7%.

In the case of `CCc1ccc(CN(C)C(=O)C2CCC(=O)N(Cc3cccc(OC)c3)C2)nc1` (stereo not drawn), the “hERG current change (%, negative = inhibition) at 1uM” value is 4.11%.

Take `COc1ccc(CCNC(=O)c2cc3c(=O)n4cccc(C)c4nc3n(CC3CCCO3)c2=N)cc1` (stereo not drawn): the “hERG current change (%, negative = inhibition) at 1uM” value is recorded as -79.4%.

For `COc1ccc(NC(=O)CN2CCCCCC2)cc1OC`, the “hERG current change (%, negative = inhibition) at 1uM” value is 7.92%.

Turning to `CCCCNC(=O)C1CCN(C/C(C)=C/c2ccccc2)CC1.O=C(O)C(=O)O`, the “hERG current change (%, negative = inhibition) at 1uM” value is on record as -33.9%.

On to `CCOc1ccccc1NC(=O)CSc1nc2ccccc2c(=O)n1CC1CCCO1` (stereo not drawn), for which the “hERG current change (%, negative = inhibition) at 1uM” value is -35.6%.

With `CC(=O)Nc1ccc(OS(=O)(=O)c2cc(Cl)ccc2C)cc1`, the “hERG current change (%, negative = inhibition) at 1uM” value was found to be 13.6%.

With `Fc1ccc2[nH]c3c(NCc4ccccc4)ncnc3c2c1`, the “hERG current change (%, negative = inhibition) at 1uM” value was 15.4%.

For `COc1ccccc1-n1c(-c2ccc(Cl)cc2)c[nH]c1=S`, the “hERG current change (%, negative = inhibition) at 1uM” value came out at 9.1%.

In the case of `Cc1nn(Cc2ccccc2)c(C)c1C(=O)N1CCN(CC(=O)Nc2ccccc2Cl)CC1`, the “hERG current change (%, negative = inhibition) at 1uM” value is on record as -13.4%.

Consider `Cc1cccn2c(=O)c3cc(C(=O)NCCc4ccccc4)c(=N)n(CC4CCCO4)c3nc12` (stereo not drawn), for which the “hERG current change (%, negative = inhibition) at 1uM” value is reported as -91%.

Regarding `O=C(NCCO)/C(=C\c1cccc([N+](=O)[O-])c1)NC(=O)c1ccco1`, the “hERG current change (%, negative = inhibition) at 1uM” value is 8.45%.

As for `O=C(NCc1ccccc1)c1onc(CSc2ccc(F)cc2)c1C(=O)NCc1ccccc1`, the “hERG current change (%, negative = inhibition) at 1uM” value worked out at 5.63%.

Turning to `COCCCN(C)C1CCN(C(=O)Nc2ccc(F)cc2)CC1`, the “hERG current change (%, negative = inhibition) at 1uM” value came out at -2.37%.

Consider `CCOC(=O)CSc1nc2sc(C(=O)O)c(C)c2c(=O)[nH]1`, for which the “hERG current change (%, negative = inhibition) at 1uM” value is listed as 9.03%.

For the molecule `CN(C)Cc1ccc(-c2nc3cccc4c3n2CCNC4=O)cc1`, the “hERG current change (%, negative = inhibition) at 1uM” value is -0.249%.

Take `COc1ccc(Nc2cc(C)nc3ccccc23)cc1.Cl`: the “hERG current change (%, negative = inhibition) at 1uM” value amounted to -15.6%.

Turning to `O=C(C[n+]1ccc(C(=O)N/N=C/c2ccc(Br)cc2)cc1)c1ccccc1.[Br-]`, the “hERG current change (%, negative = inhibition) at 1uM” value was -32.5%.

`CCN(CC)CCCN1C(=O)CSC1c1ccc2c(c1)OCO2.Cl` (stereo not drawn): the “hERG current change (%, negative = inhibition) at 1uM” value is -15.9%.

As for `CCOC(=O)c1sc(=S)n(-c2ccccc2)c1N(C(C)=O)C(C)=O`, the “hERG current change (%, negative = inhibition) at 1uM” value is listed as 15.5%.

For the molecule `Cc1ccc(S(=O)(=O)N(CC(=O)NCc2ccncc2)Cc2ccccc2F)cc1`, the “hERG current change (%, negative = inhibition) at 1uM” value is reported as -53.2%.

For `CCOc1ccc(C2NC(=O)c3n[nH]c(C)c32)cc1` (stereo not drawn), the “hERG current change (%, negative = inhibition) at 1uM” value is given as 9.09%.

For the molecule `O=C1CC2(CCN(C(=O)c3ccccc3Br)CC2)Oc2ccccc21`, the “hERG current change (%, negative = inhibition) at 1uM” value was -51.4%.

Regarding `Cc1c(C(=O)NCc2ccco2)oc2ccccc12`, the “hERG current change (%, negative = inhibition) at 1uM” value is listed as 9.16%.

Regarding `CCCCNC(=O)N1CCCN(c2ccc(C#N)cn2)CC1`, the “hERG current change (%, negative = inhibition) at 1uM” value is -11.6%.

Turning to `Cc1ccc(N(CC(O)CN2CCCCC2)S(=O)(=O)c2ccccc2[N+](=O)[O-])cc1` (stereo not drawn), the “hERG current change (%, negative = inhibition) at 1uM” value is -48.8%.

Source of the values: paper PMC4336329 (PLoS ONE, 2015).
